The results in this text go back to PubChem BioAssay (Tox21).

Inconclusive results are not listed. Activity calls are given as the source filed them. Calls follow the shape of the dose curve; as a rule, active = well fitted cell-killing curve with a large enough effect in the repeat runs; inconclusive = weak or mixed curves, or effect the other way; inactive = no such curve, though single readings can be large or run the other way.
% is scaled to controls: 0 for no effect and ±100 for the full control effect.

This assay is described as follows: qHTS assay to identify small molecule agonists of the vitamin D receptor (VDR) signaling pathway - cell viability counter screen (AID 743224). Also: nearly all actives have a fitted effect of over 50% in size. As to conditions: VDR-bla HEK293T viability, CellTiter-Glo luminescence, 16 h; series mostly up to 62.6 µM; activity change, negative = cytotoxicity: at the top concentration. In a few lines:
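Cytotoxicity counter screen: VDR-bla cells, 16 h compound exposure at 37C, 5% CO2; CellTiter-Glo luminescence, 30 min RT, same wells as bla read.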
Regarding `CC1=NN(c2cccc(S(=O)(=O)O)c2)C(=O)C1`, the “activity change, negative = cytotoxicity” value is 17.4% (inactive).
In the case of `Cc1onc(-c2c(Cl)cccc2Cl)c1C(=O)Cl`, the “activity change, negative = cytotoxicity” value was 1.43% (inactive).
Then `N[C@H](C(=O)O)[C@@H](O)c1ccc(O)c(O)c1`, with -3.41% (inactive); and `C1CCC2=NCCCN2CC1`, with 6.62% (inactive).
For the molecule `CC(C#N)(CCC(=O)O)N=NC(C)(C#N)CCC(=O)O` (configuration not stated), the “activity change, negative = cytotoxicity” value was 9.67% (inactive).
For `C=CN1CCCCCC1=O`, the “activity change, negative = cytotoxicity” value is 0.0462% (inactive).
For `CC[N+](CC)(CC)CCOc1cccc(OCC[N+](CC)(CC)CC)c1OCC[N+](CC)(CC)CC` the value was 6.9% (inactive); for `CC(C)(N)C#N`, -0.0106% [at 81.1 µM] (inactive); for `OCCCCCO`, 8.88% [at 81.1 µM] (inactive).
For `C=CCOCC(O)CO` (configuration not stated) the value was 3.88% (inactive); for `CC(=O)O[C@@]12CO[C@@H]1C[C@H](O)[C@@]1(C)C(=O)[C@H](O)C3=C(C)[C@@H](OC(=O)[C@H](O)[C@@H](NC(=O)OC(C)(C)C)c4ccccc4)C[C@@](O)([C@@H](OC(=O)c4ccccc4)[C@H]21)C3(C)C`, -18.2% (inactive); for `CC(C)(C)C(=O)c1ccccc1`, -17.4% (inactive).
Then `CCN[C@H]1C[C@H](C)S(=O)(=O)c2sc(S(N)(=O)=O)cc21`, with 17.1% (inactive); and `C[N+]12CCC(CC1)C(OC(=O)C(O)(c1ccccc1)c1ccccc1)C2` (configuration not stated), with 18.4% (inactive).
Turning to `c1coc(CNc2ncnc3nc[nH]c23)c1`, the “activity change, negative = cytotoxicity” value is -1.24% (inactive).
Regarding `NC(=O)Cc1cccc2ccccc12`, the “activity change, negative = cytotoxicity” value was 17.7% (inactive).
Then `CCCn1cc[n+](C)c1C`, with 14.9% [at 81.1 µM] (inactive).
On to `O=C(c1ccccc1)C1(O)CCCCC1`, for which the “activity change, negative = cytotoxicity” value was 5.96% (inactive).
For `Nc1ccncc1N` the value was 5.21% (inactive); for `C=COC(=O)C(C)(CC)CCC(C)C` (configuration not stated), 3.56% (inactive).
For `CC(=O)Oc1cccc(C)c1` the value was 11% (inactive).
Then `CN(C)CCCN(C)CCCN(C)C`, with 10.9% (inactive).
For the molecule `O=S(=O)(O)c1cc(O)c(O)c(S(=O)(=O)O)c1`, the “activity change, negative = cytotoxicity” value is 15.7% (inactive).
Then `Cc1ncc(COP(=O)(O)O)c(C=O)c1O`, with 13.9% (inactive); and `O=CN(CCO)CCO`, with 0.497% (inactive).
Take `CCCc1ncc(C[n+]2ccccc2C)c(N)n1`: the “activity change, negative = cytotoxicity” value was 0.713% (inactive).
For `CCOCC(C)O` (configuration not stated) the value was 21.2% (inactive); for `COc1ccnc(CS(=O)c2nc3cc(OC(F)F)ccc3[nH]2)c1OC` (configuration not stated), 15% [at 81.1 µM] (inactive).
Consider `C=C(C)C(=O)OCC(O)CO` (configuration not stated), for which the “activity change, negative = cytotoxicity” value is 8.94% (inactive).
For `CCN(C=O)CC`, the “activity change, negative = cytotoxicity” value was 3.99% [at 81.1 µM] (inactive).
In the case of `C[C@@H]1CCC[C@H](C)N1`, the “activity change, negative = cytotoxicity” value was 6.61% (inactive).
Then `COc1cc(-c2ccc(=O)[nH]n2)ccc1OC(F)F`, with 8.93% (inactive).
For `CC(C)(CCC(=O)O)C(=O)O` the value was -0.828% [at 81.1 µM] (inactive).
For `Cc1ccc(C(=O)Nc2ccc(S(=O)(=O)O)c3cc(S(=O)(=O)O)cc(S(=O)(=O)O)c23)cc1NC(=O)c1cccc(NC(=O)Nc2cccc(C(=O)Nc3cc(C(=O)Nc4ccc(S(=O)(=O)O)c5cc(S(=O)(=O)O)cc(S(=O)(=O)O)c45)ccc3C)c2)c1` the value was -3.47% (inactive).
As to `Cc1nc(C2CCCCC2)c(-c2ccc(S(N)(=O)=O)c(F)c2)o1`, the “activity change, negative = cytotoxicity” value was 0.745% (inactive).
For `COc1cc(C)nc(-n2nc(C)cc2OC)n1` the value was -0.444% (inactive); for `Cc1coc2ccccc2c1=O`, 0.106% (inactive).
